# ALDH1A1 inh: qHTS Assay for Inhibitors of Aldehyde Dehydrogenase 1 (ALDH1A1); Aldehyde dehydrogenase 1A1 (Homo sapiens), P00352; Purified ALDH1A1, NADH fluorescence, propionaldehyde substrate; Potency, µM (top dose mostly 75.3 µM), without a hit: at the top dose activity, negative = inhibition, hits mostly inhibitors; 220,000 tested, 7.3% active; AID 1030, 2008; active = well fitted inhibition curve with a large enough effect, not every such curve was filed as active; inconclusive = small, poorly fitted or top-dose-only effect, or another doubt; inactive = no such curve, though single readings can be large or run the other way;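 also: potency is read from the fitted curve at half-maximal effect; plate controls were no enzyme wells and a reference inhibitor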
# KDM4E inh: qHTS Assay for Inhibitors of Human Jumonji Domain Containing 2E (JMJD2E). Potency, µM (highest dose often 57.1 µM), for the others: at the highest dose activity change, negative = inhibition, usual class: inhibitors. 230,000 tested, 1.6% active. JMJD2E catalytic domain, FDH-coupled NADH fluorescence (FDH is formaldehyde dehydrogenase). Lysine-specific demethylase 4E (Homo sapiens), B2RXH2; active = well fitted inhibition curve with a large enough effect, not every such curve was filed as active; inconclusive = small, poorly fitted or top-dose-only effect, or another doubt; inactive = no such curve, though single readings can be large or run the other way;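 also: potency is read from the fitted curve at half-maximal effect; 0% = wells with enzyme and -100% = buffer wells without enzyme; nearly all actives have a fitted effect of over 50% in size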
# Target sequence (B2RXH2 1-337 limits assumed): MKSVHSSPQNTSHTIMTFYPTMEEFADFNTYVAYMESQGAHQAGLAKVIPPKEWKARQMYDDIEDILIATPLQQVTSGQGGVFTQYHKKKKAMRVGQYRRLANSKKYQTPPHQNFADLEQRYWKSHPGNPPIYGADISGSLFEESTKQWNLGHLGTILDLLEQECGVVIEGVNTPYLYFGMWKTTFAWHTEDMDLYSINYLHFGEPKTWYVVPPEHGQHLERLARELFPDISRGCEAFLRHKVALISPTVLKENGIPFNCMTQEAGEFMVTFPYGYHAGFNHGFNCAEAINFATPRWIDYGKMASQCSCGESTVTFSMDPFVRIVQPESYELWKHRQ
# LMNA splice mod: qHTS Assay for Modulators of Lamin A Splicing. HeLa LMNA splicing GFP/RFP minigene ratio, 48 h. Potency, µM (highest dose often 46.1 µM), inactives show at the highest dose ratio change, negative = inhibition, hits mostly inhibitors. 200,000 tested, 0.01% active. AID 1487, 2009; active = well fitted inhibition curve with a large enough effect in the signal ratio, with a control signal flat, not every such curve was filed as active; inconclusive = small, poorly fitted or top-dose-only effect, or effect the other way, or a change in a side signal; the % refers to the signal ratio; also: potency is read from the fitted curve at half-maximal effect; % is scaled to controls: 0 for no effect and ±100 for the full control effect
#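 Read-out is the ratio of GFP to DsRed2 object intensity, acquired by 488 nm laser-scanning cytometry on HeLa lamin A-EGFP minigene reporter cells. Compound incubation 48 hrs at 37 °C in Opti-MEM with 2% FBS; DMSO 0.5% final.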
# miR-21 act: qHTS Assay for Modulators of miRNAs and/orActivators of miR-21. Potency, µM (titrated, usually from 38.3 µM), without a hit: top-dose activity change, positive = activation, hits mostly activators. HeLa miR-21 FLuc reporter, luciferase, 48 h. 340,000 tested, under 10 active. AID 2288, 2010;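 also: % of control where 0% means no effect; miR-21 action dims this reporter so a rising signal means less miR-21 action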
#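 Using DMEM plus 10% FBS, HeLa miR-21-FLuc cells are incubated with test compounds (final up to about 40uM) for 48 hours; firefly luciferase signal is then imaged following reagent-mediated lysis.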
# Sfp PPTase inh: qHTS Assay for Inhibitors of Bacillus subtilis Sfp phosphopantetheinyl transferase (PPTase) | 4'-phosphopantetheinyl transferase ffp (Bacillus subtilis), Q9F4F7 | Potency, µM, for the others: largest response in the series, negative = inhibition, hits mostly inhibitors | Biochemical Sfp PPTase activity, qHTS | 310,000 tested, 3.5% active;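 also: the enzyme is Sfp with the accession as filed and its product quenches rhodamine fluorescence; potency is read from the fitted curve at half-maximal effect; 0% = enzyme reaction without inhibitor and -100% = no enzyme wells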
#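 Compounds were incubated with enzyme (final 15 nM) for 15 min at room temperature before substrate addition started the reaction. Fluorescence at 525 nm excitation, 598 nm emission was recorded immediately and after 30 minutes.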
# G9a inh: qHTS Assay for Inhibitors of Histone Lysine Methyltransferase G9a. Histone-lysine N-methyltransferase EHMT2 (Homo sapiens), Q96KQ7. G9a H3K9 monomethylation, AlphaScreen, 2 h. Potency, µM (titrated, usually from 102 µM), for the others: at the top dose activity, negative = inhibition, usual class: inhibitors. 350,000 tested, 8.8% active. AID 504332, 2011; also: potency is read from the fitted curve at half-maximal effect; % is scaled to controls: 0 for no effect and ±100 for the full control effect; nearly all actives have a fitted effect of over 75% in size
# Target sequence (Q96KQ7 913-1193 limits assumed): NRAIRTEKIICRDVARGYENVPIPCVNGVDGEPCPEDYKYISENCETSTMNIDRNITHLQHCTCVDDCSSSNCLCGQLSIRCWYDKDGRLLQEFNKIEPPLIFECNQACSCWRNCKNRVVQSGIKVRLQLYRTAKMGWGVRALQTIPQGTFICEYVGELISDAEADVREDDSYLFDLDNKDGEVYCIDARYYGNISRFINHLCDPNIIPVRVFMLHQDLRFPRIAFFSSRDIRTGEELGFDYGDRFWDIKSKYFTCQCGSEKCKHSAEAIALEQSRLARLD
#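 Using a bead-based AlphaScreen, monomethylated H3K9 product from 2 h room-temperature reactions (G9a 20 nM, peptide 500 nM, SAM 20 uM) was detected with 0.5 ug/mL rabbit anti-H3K9me1 antibody.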
# An asterisk follows results filed as active; ? = inconclusive; . = no result given; [ ] = dose if it differs, or a comment. The list is not random: actives were taken first. Their share in the collection is about 13%. Unless noted, calls follow the shape of the dose curve; as a rule, active = well fitted curve in the direction sought with a large enough effect; inconclusive = small, poorly fitted or top-dose-only effect, or another doubt; inactive = no such curve, though single readings can be large; an effect the other way counts as inactive or inconclusive.
SMILES,ALDH1A1 inh,KDM4E inh,LMNA splice mod,miR-21 act,Sfp PPTase inh,G9a inh
Nc1c(/C=C2/C=CC(=O)C(O)=C2)c(=O)nc2sc(CC(=O)N3CCCCC3)nn12,.,.,.,-12.2%,-0.9%,10µM*
O=c1cccc2n1Cc1cc3ccccc3nc1-2,?,?,-6.7%,-54.4%,11.9%,44.7µM*
CCOc1ccc(C2C3=C(CCCC3=O)Nc3ccc4ncccc4c32)cc1 (configuration not stated),.,?,.,0.8%,-7.1%,.
CCN(c1ccccc1)S(=O)(=O)c1ccc(NC(=O)c2nc(S(C)(=O)=O)ncc2Cl)cc1,.,.,.,?,20µM*,31.6µM*
CC1CCCN(C(=O)C2CCN(Cc3ccc4c(c3)OCO4)CC2)C1 (configuration not stated),.,.,.,-0.1%,6.2%,50.1µM*
Cc1ccccc1OCC(=O)Nc1ccccc1OCc1cc(=O)n2ccccc2n1,.,.,0.8%[46 µM],-6.8%,.,1.4%[59 µM]
O=S(=O)(Nc1ccc(-c2ccc(N3CCCC3)nn2)cc1)c1cc(F)ccc1F,.,.,-4.1%[46 µM],-32.5%,.,-5.6%[59 µM]
CC1CCN(C2=C(NS(=O)(=O)c3ccc(Cl)cc3)C(=O)c3ccccc3C2=O)CC1,?,-8.5%,?,-26.8%,-1.6%,5.62µM*
Cc1cccc(Cc2cnc(NC(=O)CN3C(=O)/C(=C/c4ccccc4)SC3=S)s2)c1,3.0%,-3.9%,16.8%,0.7%,-14.2%,39.8µM*
COc1cc(NC(=O)C2Cc3ccccc3N2C(=O)c2ccccc2)cc(OC)c1 (configuration not stated),.,.,?,-1.3%,.,6.4%[59 µM]
Nn1c(SCC(=O)Nc2ccc3c(c2)OCCO3)nnc1-c1cccnc1,.,.,.,-3.0%,4.1%,54.2%
CC(=O)NO,-0.9%,?,?,.,-41.6%,-22.7%[2.33 µM]
CC1CC(C)(C)Nc2ccc(N=O)cc21 (configuration not stated),10µM*,-3.1%,?,?,22.2%,?
CC1(C)OC(=O)C(=CNC(Cc2c[nH]c3ccccc23)C(=O)O)C(=O)O1 (configuration not stated),25.1µM*,4.1%,-1.3%,-1.6%,9.3%,?
COCc1ccc(C(=O)N2CCCC(Nc3ccc(C(C)C)cc3)C2)s1 (configuration not stated),.,.,.,18.3%,2.8%,6.4%
O=C(COC(=O)c1ccccc1NC(=O)c1ccccc1)c1cccc([N+](=O)[O-])c1,-8.3%,4.2%,-8.9%,-9.4%,-0.3%,?
Cc1ccccc1NN=Nc1nc2c([nH]1)c(=O)n(C)c(=O)n2C,?,-25.4%,-3.3%,7.2%,-15.1%,3.98µM*
COc1cc(C2=NOC(C(=O)N3CCCc4ccccc43)C2)cc(OC)c1OC (configuration not stated),?,-6.3%,-4.5%,-0.2%,5.0%,23.0%[59 µM]
CCOC(=O)c1c(/N=C/c2cccc([N+](=O)[O-])c2O)sc(C)c1C,12.6µM*,0.5%,?,-0.3%,39.8µM*,7.08µM*
CCc1nc(C)cn1S(=O)(=O)c1cc(Br)c(C)cc1OC,-1.3%,3.6%,-2.1%,-2.3%,-25.2%,?
CCC1=[N+](CC(=O)c2ccc(C)cc2)CCn2cccc21,0.1%,-6.2%,?,-38.9%,6.6%,?
CCc1nc(SCC(=O)N2CCN(C(=O)c3ccco3)CC2)c2c3c(sc2n1)CCCC3,28.2µM*,-14.2%,?,1.7%,9.8%,50.1µM*
COc1ccc(C2C(C(=O)Nc3ccccc3)=C(C)Nc3nc(-c4ccc(Cl)cc4)nn32)cc1 (configuration not stated),.,.,.,-4.8%,.,-27.6%[59 µM]
Cc1ccc(-c2csc(=S)n2CC(=O)OCC(=O)NC(C)C(C)C)cc1 (configuration not stated),1.58µM*,-2.7%,13.1%,-0.5%,3.8%,-14.7%
Cc1cccc(-c2nc(CN3CCCC(C(=O)NCc4ccc(Cl)cc4)C3)c(C)o2)c1 (configuration not stated),.,.,.,-0.5%,.,-50.5%[59 µM]
SMILES,ALDH1A1 inh,KDM4E inh,LMNA splice mod,miR-21 act,Sfp PPTase inh,G9a inh
Fc1ccc(Br)cc1C1C=C(c2ccc(Br)cc2)Nc2ncnn21 (configuration not stated),11.0%,-3.6%,?,-1.9%,-3.3%,23.2%[12.7 µM]
COc1ccccc1N(C1=NCCCS1)S(=O)(=O)c1ccc(C(C)(C)C)cc1,0.224µM*,-6.1%,6.3%[46 µM],-0.2%,6.3%,6.3%
O=C(NNc1ccccc1C(F)(F)F)c1sccc1Br,?,?,.,-5.9%,-4.9%,17.8µM*
C=CCn1c(CNc2ccccc2)nnc1SCC(=O)N/N=C/c1ccccc1O,?,14.1µM*,?,-2.6%,7.8%,77.8%[59 µM]
O=C(NNc1cccc(Cl)n1)Nc1ccc(Cl)cc1,?,5.9%,10.8%,2.0%,-1.2%,?
Cc1ccc(SCCN2CCC(O)CCC2=O)cc1 (configuration not stated),.,.,.,-25.1%,17.9%,-4.1%
O=C1OC(c2ccc(F)cc2)=C/C1=C\c1ccc([N+](=O)[O-])o1,20µM*,?,.,-1.4%,?,10µM*
NNC(=O)c1ccc(Oc2cc(Cl)cc(Cl)c2)o1,0.159µM*,-6.4%,.,1.9%,-6.5%,.
COc1ccc(-c2nn(CCC#N)cc2/C=N/O)cc1OC,17.8µM*,0.7%,-9.5%[46 µM],-1.9%,-19.3%,-43.1%
O=C(c1ccco1)N1CCN(c2c([N+](=O)[O-])nn(-c3cccc(Cl)c3)[n+]2[O-])CC1,1.2%,-8.1%,.,-0.9%,-22.8%,-7.4%[59 µM]
COc1ccccc1Nc1nc(-c2sc(NC(=O)c3cccc(Cl)c3)nc2C)cs1,?,?,16.4%,-15.4%,-6.0%,31.6µM*
CCc1ccccc1NC(=O)CN(C)C(=O)CSc1nnc(Nc2cccc(C)c2C)s1,-6.2%,-3.1%,?,10.4%,-9.0%,15.8µM*
CN1CCN(C(=S)NC(=O)/C=C/c2ccccc2Cl)CC1,?,-2.1%,?,-10.9%,-14.3%,44.7µM*
COc1cc(C(=O)NCC(=O)N/N=C/c2ccc(-c3ccc([N+](=O)[O-])cc3)o2)cc(OC)c1OC,.,.,.,11.5%,-10.6%,44.7µM*
CCOC(=O)c1c(C)oc2c1cc(NS(=O)(=O)c1ccc(C(=O)O)cc1)c1ccccc12,.,.,.,-15.6%,56.2µM*,35.5µM*
CC1CN(CCCCOc2ccc3ccccc3c2)CC(C)O1 (configuration not stated),-8.3%,?,?,-18.6%,-11.4%,2µM*
CCOc1ccccc1OCCCOc1ccc(C)cc1Br,0.4%,1.9%,-7.3%,-40.1%,-6.8%,.
Nc1cc(S(=O)(=O)Nc2cc(Cl)ccc2Cl)ccc1N1CCOCC1,.,-23.9%,.,4.6%,11.2µM*,11.2µM*

# Screening results: PubChem, National Center for Advancing Translational Sciences (NCATS)
